# Reference: paper PMC11006913
# Positions count from the first letter of the chain named.
# Tests used:
# Experiment in all cases: PBM; 200 nM protein, PBS
# Settings in all cases: dsDNA, one strand shown
# HOXB6 [1] = biological target: HOXB6 (Homo sapiens, UniProt P17509 132-218, K202E)
# HOXA2 [2] = biological target: HOXA2 (Homo sapiens, UniProt O43364 129-215, R185T)
# PITX2 = PITX2 (Homo sapiens, UniProt Q99697 72-157)
# HOXA2 [3] = biological target: HOXA2 (Homo sapiens, UniProt O43364 129-215, R185K)
# VAX1 [4] = biological target: VAX1 (Homo sapiens, UniProt Q5SQQ9 86-172)
# VAX1 [5] = biological target: VAX1 (Homo sapiens, UniProt Q5SQQ9 86-172, T142I)
# HOXA2 [6] = biological target: HOXA2 (Homo sapiens, UniProt O43364 129-215, Y150S)
# HOXA2 [7] = biological target: HOXA2 (Homo sapiens, UniProt O43364 129-215)
# VAX1 [8] = biological target: VAX1 (Homo sapiens, UniProt Q5SQQ9 86-172, K157R)
# HOXB6 [9] = biological target: HOXB6 (Homo sapiens, UniProt P17509 132-218)
# SIX6 [10] = biological target: T1, SIX6 (Homo sapiens, UniProt O95475 114-200, L143I)
# T1 sequence: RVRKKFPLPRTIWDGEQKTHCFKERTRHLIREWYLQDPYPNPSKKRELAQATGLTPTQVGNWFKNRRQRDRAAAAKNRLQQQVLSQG
# ALX1 [11] = biological target: ALX1 (Homo sapiens, UniProt Q15699 118-204, L144V)
# ALX1 [12] = biological target: ALX1 (Homo sapiens, UniProt Q15699 118-204, L144R)
# ALX1 [13] = biological target: ALX1 (Homo sapiens, UniProt Q15699 118-204)
# HOXD13 [14] = biological target: HOXD13 (Homo sapiens, UniProt P35453 263-343, T313R)
# HOXD13 [15] = biological target: HOXD13 (Homo sapiens, UniProt P35453 263-343)
# PAX4 = biological target: T2, PAX4 (Homo sapiens, UniProt O43316 9-242, F177Y)
# T2 sequence: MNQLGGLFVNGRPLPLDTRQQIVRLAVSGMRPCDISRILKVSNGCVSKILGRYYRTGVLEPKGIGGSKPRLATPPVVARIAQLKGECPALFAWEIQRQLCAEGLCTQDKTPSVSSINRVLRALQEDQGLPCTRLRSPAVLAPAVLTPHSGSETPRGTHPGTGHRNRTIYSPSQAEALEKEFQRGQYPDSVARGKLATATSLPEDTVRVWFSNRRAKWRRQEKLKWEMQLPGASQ
# PROP1 [16] = biological target: PROP1 (Homo sapiens, UniProt O75360 56-141)
# PROP1 [17] = biological target: PROP1 (Homo sapiens, UniProt O75360 56-141, R99H)
# HOXD13 [18] = biological target: HOXD13 (Homo sapiens, UniProt P35453 263-343, T313A)
# HOXC9 = HOXC9 (Homo sapiens, UniProt P31274 178-260, R222W)
# PROP1 [19] = biological target: PROP1 (Homo sapiens, UniProt O75360 56-141, F88S)
# NKX2-4 = biological target: T3, NKX2-4 (Homo sapiens, UniProt Q9H2Z4 175-261)
# T3 sequence: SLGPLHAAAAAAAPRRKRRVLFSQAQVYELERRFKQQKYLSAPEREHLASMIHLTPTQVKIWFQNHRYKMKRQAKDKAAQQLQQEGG
# SIX6 [20] = biological target: T4, SIX6 (Homo sapiens, UniProt O95475 114-200, L143M)
# T4 sequence: T1 sequence with I30M
# SIX6 [21] = biological target: T5, SIX6 (Homo sapiens, UniProt O95475 114-200, T165G)
# T5 sequence: T1 sequence with I30L, T52G
# Sequence of HOXD13 (Homo sapiens, UniProt P35453 263-343) (P35453 263-343): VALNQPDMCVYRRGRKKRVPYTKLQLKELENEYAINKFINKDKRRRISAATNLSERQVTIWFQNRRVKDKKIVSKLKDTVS
# Sequence of HOXD13 (Homo sapiens, UniProt P35453 263-343, T313R) (P35453 263-343 T313R): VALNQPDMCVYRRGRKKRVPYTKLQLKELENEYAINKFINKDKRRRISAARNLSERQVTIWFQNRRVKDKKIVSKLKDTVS
# Sequence of HOXD13 (Homo sapiens, UniProt P35453 263-343, T313A) (P35453 263-343 T313A): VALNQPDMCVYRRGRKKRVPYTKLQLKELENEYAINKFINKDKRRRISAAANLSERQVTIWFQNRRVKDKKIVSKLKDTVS
# Sequence of HOXB6 (Homo sapiens, UniProt P17509 132-218) (P17509 132-218): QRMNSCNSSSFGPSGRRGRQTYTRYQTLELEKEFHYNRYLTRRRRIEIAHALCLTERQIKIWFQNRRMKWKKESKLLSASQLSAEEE
# Sequence of HOXB6 (Homo sapiens, UniProt P17509 132-218, K202E) (P17509 132-218 K202E): as the sequence (P17509 132-218) above, with K71E counted along it
# Sequence of HOXA2 (Homo sapiens, UniProt O43364 129-215, Y150S) (O43364 129-215 Y150S): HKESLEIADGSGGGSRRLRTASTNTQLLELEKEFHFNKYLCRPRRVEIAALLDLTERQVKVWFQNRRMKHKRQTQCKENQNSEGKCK
# Sequence of HOXA2 (Homo sapiens, UniProt O43364 129-215) (O43364 129-215): as the sequence (O43364 129-215 Y150S) above, with S22Y counted along it
# Sequence of HOXA2 (Homo sapiens, UniProt O43364 129-215, R185T) (O43364 129-215 R185T): as the sequence (O43364 129-215 Y150S) above, with S22Y, R57T counted along it
# Sequence of ALX1 (Homo sapiens, UniProt Q15699 118-204, L144R) (Q15699 118-204 L144R): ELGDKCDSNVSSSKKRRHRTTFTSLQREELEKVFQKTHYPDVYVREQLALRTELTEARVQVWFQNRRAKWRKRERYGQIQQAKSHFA
# Sequence of HOXA2 (Homo sapiens, UniProt O43364 129-215, R185K) (O43364 129-215 R185K): as the sequence (O43364 129-215 Y150S) above, with S22Y, R57K counted along it
# Sequence of ALX1 (Homo sapiens, UniProt Q15699 118-204) (Q15699 118-204): as the sequence (Q15699 118-204 L144R) above, with R27L counted along it
# Sequence of ALX1 (Homo sapiens, UniProt Q15699 118-204, L144V) (Q15699 118-204 L144V): as the sequence (Q15699 118-204 L144R) above, with R27V counted along it
# Sequence of PROP1 (Homo sapiens, UniProt O75360 56-141, R99H) (O75360 56-141 R99H): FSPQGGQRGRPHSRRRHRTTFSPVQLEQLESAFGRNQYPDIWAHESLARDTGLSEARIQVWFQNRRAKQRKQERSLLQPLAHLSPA
# Sequence of VAX1 (Homo sapiens, UniProt Q5SQQ9 86-172, T142I) (Q5SQQ9 86-172 T142I): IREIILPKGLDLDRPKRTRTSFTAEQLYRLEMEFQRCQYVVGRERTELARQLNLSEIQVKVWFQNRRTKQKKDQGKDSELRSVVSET
# Sequence of PROP1 (Homo sapiens, UniProt O75360 56-141) (O75360 56-141): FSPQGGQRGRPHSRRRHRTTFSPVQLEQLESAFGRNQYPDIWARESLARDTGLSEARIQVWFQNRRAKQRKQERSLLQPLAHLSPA
# Sequence of PROP1 (Homo sapiens, UniProt O75360 56-141, F88S) (O75360 56-141 F88S): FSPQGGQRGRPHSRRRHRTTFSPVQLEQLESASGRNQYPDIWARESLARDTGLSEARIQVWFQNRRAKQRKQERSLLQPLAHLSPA
# Sequence of VAX1 (Homo sapiens, UniProt Q5SQQ9 86-172, K157R) (Q5SQQ9 86-172 K157R): as the sequence (Q5SQQ9 86-172 T142I) above, with I57T, K72R counted along it
# Sequence of VAX1 (Homo sapiens, UniProt Q5SQQ9 86-172) (Q5SQQ9 86-172): as the sequence (Q5SQQ9 86-172 T142I) above, with I57T counted along it
# Sequence of HOXC9 (P31274 178-260 R222W): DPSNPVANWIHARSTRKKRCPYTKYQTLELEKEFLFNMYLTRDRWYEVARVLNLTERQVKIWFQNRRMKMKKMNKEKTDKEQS
sequence,measurement,setting,value
CGTGGCAG,binding signal,HOXB6 [1],"9.05 upbm affinity estimate (log intensity, higher = more binding, comparable within an allelic series)"
same,binding signal,HOXA2 [2],"7.29 upbm affinity estimate (log intensity, higher = more binding, comparable within an allelic series)"
same,binding signal,PITX2,"8.07 upbm affinity estimate (log intensity, higher = more binding, comparable within an allelic series)"
same,binding signal,HOXA2 [3],"10.5 upbm affinity estimate (log intensity, higher = more binding, comparable within an allelic series)"
same,binding signal,VAX1 [4],"7.05 upbm affinity estimate (log intensity, higher = more binding, comparable within an allelic series)"
same,binding signal,VAX1 [5],"7.33 upbm affinity estimate (log intensity, higher = more binding, comparable within an allelic series)"
same,binding signal,HOXA2 [6],"10.4 upbm affinity estimate (log intensity, higher = more binding, comparable within an allelic series)"
same,binding signal,HOXA2 [7],"7.45 upbm affinity estimate (log intensity, higher = more binding, comparable within an allelic series)"
same,binding signal,VAX1 [8],"7.05 upbm affinity estimate (log intensity, higher = more binding, comparable within an allelic series)"
same,binding signal,HOXB6 [9],"9.07 upbm affinity estimate (log intensity, higher = more binding, comparable within an allelic series)"
ATACATAC,binding signal,SIX6 [10],"10.4 upbm affinity estimate (log intensity, higher = more binding, comparable within an allelic series)"
GACCGAGC,binding signal,HOXB6 [1],"8.96 upbm affinity estimate (log intensity, higher = more binding, comparable within an allelic series)"
same,binding signal,ALX1 [11],"6.39 upbm affinity estimate (log intensity, higher = more binding, comparable within an allelic series)"
same,binding signal,ALX1 [12],"6.24 upbm affinity estimate (log intensity, higher = more binding, comparable within an allelic series)"
same,binding signal,ALX1 [13],"6.33 upbm affinity estimate (log intensity, higher = more binding, comparable within an allelic series)"
same,binding signal,HOXB6 [9],"8.92 upbm affinity estimate (log intensity, higher = more binding, comparable within an allelic series)"
AATTTAAT,binding signal,HOXB6 [1],"9.98 upbm affinity estimate (log intensity, higher = more binding, comparable within an allelic series)"
same,binding signal,HOXD13 [14],"10.4 upbm affinity estimate (log intensity, higher = more binding, comparable within an allelic series)"
same,binding signal,HOXD13 [15],"11.5 upbm affinity estimate (log intensity, higher = more binding, comparable within an allelic series)"
same,binding signal,PAX4,"10.9 upbm affinity estimate (log intensity, higher = more binding, comparable within an allelic series)"
same,binding signal,PROP1 [16],"11.2 upbm affinity estimate (log intensity, higher = more binding, comparable within an allelic series)"
same,binding signal,PROP1 [17],"10.7 upbm affinity estimate (log intensity, higher = more binding, comparable within an allelic series)"
same,binding signal,HOXD13 [18],"11.3 upbm affinity estimate (log intensity, higher = more binding, comparable within an allelic series)"
same,binding signal,HOXC9,"11.1 upbm affinity estimate (log intensity, higher = more binding, comparable within an allelic series)"
same,binding signal,PROP1 [19],"7.76 upbm affinity estimate (log intensity, higher = more binding, comparable within an allelic series)"
ACTACTAG,binding signal,NKX2-4,"11.1 upbm affinity estimate (log intensity, higher = more binding, comparable within an allelic series)"
ATAGTATC,binding signal,SIX6 [20],"11 upbm affinity estimate (log intensity, higher = more binding, comparable within an allelic series)"
ATCATGAT,binding signal,SIX6 [10],"10.4 upbm affinity estimate (log intensity, higher = more binding, comparable within an allelic series)"
AGTGCGTG,binding signal,NKX2-4,"11.3 upbm affinity estimate (log intensity, higher = more binding, comparable within an allelic series)"
CTCGTGCC,binding signal,HOXB6 [1],"9.04 upbm affinity estimate (log intensity, higher = more binding, comparable within an allelic series)"
same,binding signal,ALX1 [11],"6.52 upbm affinity estimate (log intensity, higher = more binding, comparable within an allelic series)"
same,binding signal,ALX1 [12],"6.32 upbm affinity estimate (log intensity, higher = more binding, comparable within an allelic series)"
same,binding signal,ALX1 [13],"6.36 upbm affinity estimate (log intensity, higher = more binding, comparable within an allelic series)"
same,binding signal,HOXB6 [9],"8.84 upbm affinity estimate (log intensity, higher = more binding, comparable within an allelic series)"
GGCCTCCC,binding signal,HOXB6 [1],"8.93 upbm affinity estimate (log intensity, higher = more binding, comparable within an allelic series)"
same,binding signal,HOXD13 [14],"9.37 upbm affinity estimate (log intensity, higher = more binding, comparable within an allelic series)"
same,binding signal,HOXD13 [15],"9.63 upbm affinity estimate (log intensity, higher = more binding, comparable within an allelic series)"
same,binding signal,HOXD13 [18],"9.7 upbm affinity estimate (log intensity, higher = more binding, comparable within an allelic series)"
same,binding signal,HOXB6 [9],"9.02 upbm affinity estimate (log intensity, higher = more binding, comparable within an allelic series)"
CGGAGGCC,binding signal,HOXB6 [1],"8.93 upbm affinity estimate (log intensity, higher = more binding, comparable within an allelic series)"
same,binding signal,HOXA2 [2],"7.34 upbm affinity estimate (log intensity, higher = more binding, comparable within an allelic series)"
same,binding signal,HOXD13 [14],"9.47 upbm affinity estimate (log intensity, higher = more binding, comparable within an allelic series)"
same,binding signal,HOXA2 [3],"10.1 upbm affinity estimate (log intensity, higher = more binding, comparable within an allelic series)"
same,binding signal,HOXD13 [15],"9.47 upbm affinity estimate (log intensity, higher = more binding, comparable within an allelic series)"
same,binding signal,HOXD13 [18],"9.66 upbm affinity estimate (log intensity, higher = more binding, comparable within an allelic series)"
same,binding signal,HOXA2 [6],"10.3 upbm affinity estimate (log intensity, higher = more binding, comparable within an allelic series)"
same,binding signal,HOXA2 [7],"7.12 upbm affinity estimate (log intensity, higher = more binding, comparable within an allelic series)"
same,binding signal,HOXB6 [9],"8.97 upbm affinity estimate (log intensity, higher = more binding, comparable within an allelic series)"
CATTAGGC,binding signal,HOXB6 [1],"9.37 upbm affinity estimate (log intensity, higher = more binding, comparable within an allelic series)"
same,binding signal,HOXB6 [9],"10.4 upbm affinity estimate (log intensity, higher = more binding, comparable within an allelic series)"
AATACCAA,binding signal,HOXB6 [1],"9.59 upbm affinity estimate (log intensity, higher = more binding, comparable within an allelic series)"
same,binding signal,HOXB6 [9],"10.2 upbm affinity estimate (log intensity, higher = more binding, comparable within an allelic series)"
AATGGCTA,binding signal,HOXB6 [1],"9.56 upbm affinity estimate (log intensity, higher = more binding, comparable within an allelic series)"
same,binding signal,HOXB6 [9],"10.8 upbm affinity estimate (log intensity, higher = more binding, comparable within an allelic series)"
CTCCGAAG,binding signal,HOXB6 [1],"9.06 upbm affinity estimate (log intensity, higher = more binding, comparable within an allelic series)"
same,binding signal,HOXB6 [9],"9.02 upbm affinity estimate (log intensity, higher = more binding, comparable within an allelic series)"
CCAGTCCC,binding signal,HOXB6 [1],"9.1 upbm affinity estimate (log intensity, higher = more binding, comparable within an allelic series)"
same,binding signal,HOXB6 [9],"8.95 upbm affinity estimate (log intensity, higher = more binding, comparable within an allelic series)"
ATCACATG,binding signal,HOXB6 [1],"9.52 upbm affinity estimate (log intensity, higher = more binding, comparable within an allelic series)"
same,binding signal,HOXB6 [9],"9.98 upbm affinity estimate (log intensity, higher = more binding, comparable within an allelic series)"
ACTATTCA,binding signal,HOXB6 [1],"9.59 upbm affinity estimate (log intensity, higher = more binding, comparable within an allelic series)"
same,binding signal,HOXB6 [9],"10.2 upbm affinity estimate (log intensity, higher = more binding, comparable within an allelic series)"
GGTATTAC,binding signal,HOXB6 [1],"9.66 upbm affinity estimate (log intensity, higher = more binding, comparable within an allelic series)"
same,binding signal,HOXB6 [9],"10.2 upbm affinity estimate (log intensity, higher = more binding, comparable within an allelic series)"
CCGGCGCA,binding signal,HOXB6 [1],"9.01 upbm affinity estimate (log intensity, higher = more binding, comparable within an allelic series)"
same,binding signal,HOXB6 [9],"9.07 upbm affinity estimate (log intensity, higher = more binding, comparable within an allelic series)"
AGTCGCCC,binding signal,HOXB6 [1],"8.98 upbm affinity estimate (log intensity, higher = more binding, comparable within an allelic series)"
same,binding signal,HOXB6 [9],"9.09 upbm affinity estimate (log intensity, higher = more binding, comparable within an allelic series)"
AAATCGAC,binding signal,HOXB6 [1],"9.47 upbm affinity estimate (log intensity, higher = more binding, comparable within an allelic series)"
same,binding signal,HOXB6 [9],"10.1 upbm affinity estimate (log intensity, higher = more binding, comparable within an allelic series)"
CAAAATGG,binding signal,HOXB6 [1],"9.63 upbm affinity estimate (log intensity, higher = more binding, comparable within an allelic series)"
same,binding signal,HOXB6 [9],"10.4 upbm affinity estimate (log intensity, higher = more binding, comparable within an allelic series)"
CGCAGGAG,binding signal,HOXB6 [1],"9.14 upbm affinity estimate (log intensity, higher = more binding, comparable within an allelic series)"
same,binding signal,HOXB6 [9],"8.95 upbm affinity estimate (log intensity, higher = more binding, comparable within an allelic series)"
AGGTGTGA,binding signal,SIX6 [21],"10.5 upbm affinity estimate (log intensity, higher = more binding, comparable within an allelic series)"
GCCCCGCA,binding signal,HOXB6 [1],"9.01 upbm affinity estimate (log intensity, higher = more binding, comparable within an allelic series)"
same,binding signal,HOXB6 [9],"9.08 upbm affinity estimate (log intensity, higher = more binding, comparable within an allelic series)"
AGACACCA,binding signal,SIX6 [21],"10.5 upbm affinity estimate (log intensity, higher = more binding, comparable within an allelic series)"
GGCAGCAC,binding signal,HOXB6 [1],"9.12 upbm affinity estimate (log intensity, higher = more binding, comparable within an allelic series)"
same,binding signal,HOXB6 [9],"9.12 upbm affinity estimate (log intensity, higher = more binding, comparable within an allelic series)"
